Compound activity as filed in PubChem.
Sampled rows, rich in hits. Any-hit rate of the full collection: about 1.2%.
RXFP1 agonist: activates the human relaxin receptor RXFP1; Q9HBX9; HEK293T-RXFP1 cAMP TR-FRET, 30 min; response scale: percent of porcine relaxin response, buffer zero; Potency, µM (highest dose often 57.5 µM), inactives show at the highest dose activation, most hits filed as activators; hit rate 0.3% among 370,000; AID 2676; active means well fitted activation curve with a large enough effect; inconclusive means small, poorly fitted or top-dose-only effect; further: potency means the concentration at half of the fitted maximal effect; on the % scale 0 is the no-effect control and ±100 the full control effect; nearly all actives have a fitted effect of over 60% in size
Target sequence (Q9HBX9 whole entry, looked up): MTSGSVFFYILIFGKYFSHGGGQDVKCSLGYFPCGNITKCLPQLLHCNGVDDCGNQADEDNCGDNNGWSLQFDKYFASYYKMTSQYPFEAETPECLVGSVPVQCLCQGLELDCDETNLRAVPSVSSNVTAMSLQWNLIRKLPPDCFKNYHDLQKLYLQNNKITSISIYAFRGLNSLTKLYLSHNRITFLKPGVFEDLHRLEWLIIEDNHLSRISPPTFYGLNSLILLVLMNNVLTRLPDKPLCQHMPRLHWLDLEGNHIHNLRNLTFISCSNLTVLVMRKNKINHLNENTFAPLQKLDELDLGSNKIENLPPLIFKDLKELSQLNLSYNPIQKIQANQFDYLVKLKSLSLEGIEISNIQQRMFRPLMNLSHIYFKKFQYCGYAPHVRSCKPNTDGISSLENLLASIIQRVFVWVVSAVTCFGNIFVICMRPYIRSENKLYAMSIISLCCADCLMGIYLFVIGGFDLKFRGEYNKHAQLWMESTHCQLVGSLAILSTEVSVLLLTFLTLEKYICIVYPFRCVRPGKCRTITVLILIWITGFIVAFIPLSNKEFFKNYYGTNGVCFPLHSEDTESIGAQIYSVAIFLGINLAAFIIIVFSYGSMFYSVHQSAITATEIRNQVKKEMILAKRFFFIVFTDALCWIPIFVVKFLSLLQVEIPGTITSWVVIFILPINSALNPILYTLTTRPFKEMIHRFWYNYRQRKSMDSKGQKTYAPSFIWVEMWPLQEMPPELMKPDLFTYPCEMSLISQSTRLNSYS
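HEK293 cells stably expressing RXFP1, treated 30 min at 37C with compounds plus PDE4 inhibitor Ro 20174; cAMP measured by HTRF TR-FRET. Normalized to buffer and 29 nM porcine relaxin; EC50 by Hill fit.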
gsp antagonist: antagonists of gsp mutant (McCune-Albright syndrome); gsp-mutant cells, cAMP HTRF, 30 min; hit rate 0.4% among 340,000; Potency, µM (titrated, usually from 76.9 µM), for the others: at the top dose activity change, negative = inhibition, actives largely listed as inhibitors; calls by dose curve; cell line not stated here;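 further: intracellular cAMP measured with PDE inhibitor Ro 20-1724 present during compound exposure; potency means the concentration at half of the fitted maximal effect; on the % scale 0 is the no-effect control and ±100 the full control effect; nearly all actives have a fitted effect of over 65% in size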
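Cells, 2000/well, grown 16–24 h in DMEM 10% FBS with 0.5 mg/ml G418, then compounds plus […] (300 uM addition stock), 30 min at 37C. cAMP read by HTRF (cAMP-d2 and anti-cAMP antibody-K in lysis buffer) after 30 min RT.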
gsp agonist: gsp mutant agonism. gsp mutant cells, cAMP HTRF, 30 min. Potency, µM (highest dose often 76.9 µM), for inactives: top-dose activation (cAMP increase), hits mostly activators. hit rate 0.13% among 340,000. AID 624287; active means well fitted activation curve with a large enough effect; inconclusive means small, poorly fitted or top-dose-only effect, or another doubt; inactive means no such curve, though single readings can be large or run the other way; cell line not stated here;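 further: phosphodiesterase inhibitor Ro 20-1724 added with compounds to block cAMP breakdown; potency means the concentration at half of the fitted maximal effect; nearly all actives have a fitted effect of over 60% in size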
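Cells in DMEM/10% FBS with G418 were pretreated with compounds in DMSO plus […] (300 uM stock) for 30 min at 37C. cAMP was measured by HTRF (cAMP-d2 plus anti-cAMP antibody-K) after 30 min at room temperature.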
RXFP1 antagonist: RXFP1 (human) relaxin receptor antagonism; Q9HBX9; HEK293-RXFP1, relaxin-stimulated cAMP HTRF, 30 min; active compounds read low; activity change, negative = inhibition, % at 57.5 µM; hit rate 0.59% among 350,000; AID 1259400;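 active means activity change of -60% or lower, but not beyond a set lower limit; inconclusive means change between -60% and -40%, or beyond the set limit; inactive means change above -40%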; further: on the % scale 0 is the no-effect control and ±100 the full control effect
pAkt inh: inhibitors of Akt phosphorylation; Neuro2A IGF-stimulated pAkt S473 HTRF, 20 min; active compounds read low; activity change, % for hits at 50 µM; hit rate 0.32% among 360,000; AID 651550; in the data active means activity change below about -80%; inconclusive means mostly about -51% to -80%; further: on the % scale 0 is the no-effect control and ±100 the full control effect
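Single-point screen (50 µM final compound) in Neuro2A cells stimulated 20 min with 6 nM IGF at 37 deg C. After lysis, Ser473-phosphorylated Akt read by HTRF (ex 330 nm, em 615/665 nm) as the 665/615 ratio.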
* marks the source's active call; other numbers are inactive results; i = inactive; ? = inconclusive; / = not tested or not shown; [ ] = dose if it differs, or a comment.

SMILES	RXFP1 agonist	gsp antagonist	gsp agonist	RXFP1 antagonist	pAkt inh
Cc1ccc(N2CCN(C(=O)c3cn(C)c4ccc(S(=O)(=O)N5CCCC5)cc4c3=O)CC2C)cc1 (stereo unspecified)	8%	/	/	-7	/
COc1ccccc1-c1c(C)nn2c(N3CCCCCC3)cc(C)nc12	3%	35µM*	1%	/	i
CC1CCC(C(C)C)C(OC(=O)Cn2c(-c3ccc(Cl)cc3)[n+](C)c3ccccc32)C1 (stereo unspecified)	0%	5%	39%	?	i
Nc1c(C(=O)Nc2ccc(Cl)cc2)sc2nc(N3CCOCC3)c3c(c12)CCCC3	9%	-2%	10µM*	29	/
COc1cc(C2c3c(oc4ccccc4c3=O)C(=O)N2c2nccs2)ccc1O (stereo unspecified)	0%	2%	-41%[15.4 µM]	-105*	i
Cc1c(NC(=O)c2cc([N+](=O)[O-])ccc2N2CCOCC2)cccc1-c1nc2ccccc2o1	2%	/	/	/	/
CCc1nnc(SCc2ccc(F)cc2Cl)c2cc3sc(C)cc3n12	?	/	/	-2	/
Cc1ccc(/C=C/c2onc(C)c2S(=O)(=O)N2CCC(C(=O)N(CCC(C)C)Cc3ccco3)CC2)cc1	-2%	/	/	-7	/
CSc1ccc(CCNC(=O)c2ccc(CS(=O)(=O)c3ccc(Br)cc3)o2)cc1	-1%	/	/	-25	/
O=C(NNc1ccc([N+](=O)[O-])cc1[N+](=O)[O-])c1ccco1	-6%	35µM*	1%	-8	i
COc1ccc(C2c3ccc4ccccc4c3Oc3ncn(CCN(C)C)c(=N)c32)cc1 (stereo unspecified)	2%	5%	7%	-108*	i
CCC(C)(C(=O)NC1CCCC1)N(C(=O)Cc1cccs1)c1c(C)n(C)n(-c2ccccc2)c1=O (stereo unspecified)	-1%	1%	-15%[15.4 µM]	-8	i
COCCCNC(=O)c1cc2cc(S(=O)(=O)N3CCCCC3)ccc2n1C	-4%	/	/	-9	/
CCc1ccc(NC(=O)CCC(=O)c2ccc(C)cc2)cc1	-3%	-12%	33%	-7	i
Cc1ccc(C)c(CN2C(=O)c3ccccc3S(=O)c3ccc(C(=O)NCCc4ccc(Cl)cc4)cc32)c1 (stereo unspecified)	-2%	/	/	/	/
COc1ccc(CC(=O)NCCN2CCCC2)cc1	-1%	-9%	15%	4	-121%*
CCN(C(=O)c1ccc2c(Cl)c3c(nc2c1)CCC3)c1cccc(C)c1	1%	/	/	/	/
O=C(Nc1cccc(-c2cnc3ccccc3n2)c1)C1CC(=O)N(c2ccccc2)C1 (stereo unspecified)	1%	?	6%[15.4 µM]	-73*	i
O=C(C=Cc1ccccc1O)c1ccccc1O	/	-8%	-34%	-66*	i
CCOC(=O)Cc1csc(NC(=O)COc2ccccc2)n1	2%	6%	?	3	i
C/C(=N\NC(=O)c1ccc(Br)cc1)c1ccccc1	-1%	12%	15%	-4	-111%*
O=[N+]([O-])c1c(Nc2ccc(O)cc2)cc(Cl)c2nonc12	6%	7.9µM*	-25%	?	i
Nc1nc(CN2CCCCCC2)nc(Nc2ccccc2)n1	-1%	14%	?	2	i
CC(C)Oc1ccc(Br)cc1/C=N\NC(N)=S	0%	4%	?	-65*	i
CC(C(=O)NCc1ccccc1)n1cc([N+](=O)[O-])cn1 (stereo unspecified)	-3%	5%	1.6µM*	4	i
SMILES	RXFP1 agonist	gsp antagonist	gsp agonist	RXFP1 antagonist	pAkt inh
COc1ccc(-n2c(=O)c3ccc(C(=O)NCc4ccc(C)cc4)cc3n(CC(=O)Nc3ccc(F)cc3)c2=O)cc1	32µM*	/	/	/	/
Cc1ccc(NC2=C(Cl)C(=O)OC2NC(=O)c2ccccc2)cc1 (stereo unspecified)	1%	-3%	-36%	-8	i
Cc1sc2ncnc(N3CCC(C(=O)N(C)CC(=O)Nc4ccccc4Cl)CC3)c2c1C	2%	?	-18%	4	i
COc1ccc2[nH]c3c(=O)n(CCCCC(=O)N4CCCC4)c(=S)[nH]c3c2c1	3%	-12%	23%	-107*	i
COc1cccc(CN(C)C(=O)c2cc(COc3c(F)cccc3F)on2)c1	0%	5%	19%	11	i
NC(=O)CC[C@@H]1NC(=O)[C@H](Cc2ccccc2)NC(=O)[C@H](Cc2ccc(O)cc2)NC(=O)CCSSC[C@@H](C(=O)N2CCC[C@H]2C(=O)N[C@@H](CCCN=C(N)N)C(=O)NCC(N)=O)NC(=O)[C@H](CC(N)=O)NC1=O	/	/	/	11	/
CC(c1ccco1)N(C(=O)CSc1ccc(Br)cc1)c1ccccn1 (stereo unspecified)	-1%	35µM*	-6%	-4	i
COc1ccc(Cn2c(-c3ccc(C)cc3)nc3c(c(=O)c4ccccc4n3C)c2=O)cc1	4%	25µM*	-7%	2	i
CNC(=O)c1nnsc1S(=O)c1ccc(Cl)cc1 (stereo unspecified)	-1%	-30%	12%[15.4 µM]	?	i
Cc1cccc(N2CCN(C(=O)C3CCN(C(=O)c4cc5sccc5n4C)CC3)CC2C)c1 (stereo unspecified)	0%	/	/	-65*	/
NS(=O)(=O)c1ccc(CCNC(=O)COC(=O)CCc2ccccc2)cc1	-1%	2%	-14%	5	i
O=C(NCc1ccc2c(c1)CCN2C(=O)c1ccc(F)cc1)c1cc2ccccc2[nH]1	3%	/	/	2	/
COc1ccc(C2(CNC(=O)C(=O)Nc3ccc(F)cc3)CCCC2)cc1OC	5%	/	/	-3	/
O=C(CN1C(=O)COc2ccccc21)N1CCc2ccccc21	2%	7%	-2%	-14	-107%*
CN(C)S(=O)(=O)c1cccc(NC(=O)c2ccc(COc3ccccc3)cc2)c1	6%	32µM*	0%	-9	i
CCOC(=O)C1(Cc2cccc(OC)c2)CCN(Cc2cccc(OC)c2OC)CC1	4%	0%	-9%[15.4 µM]	-12	i
Cc1c(CNC2CCC(C)CC2)c(C(=O)O)c(C)n1Cc1ccc(Cl)cc1 (stereo unspecified)	-1%	/	/	-14	/
CCCN(CCC)C(=O)C(CCC(=O)OCCCN1CCN(CCOC(=O)Cc2c(C)n(C(=O)c3ccc(Cl)cc3)c3ccc(OC)cc23)CC1)NC(=O)c1ccccc1 (stereo unspecified)	/	/	/	-25	/
CCn1ccc(C(=O)Nc2cccc(Cl)c2)n1	0%	-1%	27%	-1	i
CCCc1ccc(OCC(=O)N2CCN(C(=O)COc3ccc(CCC)cc3OC)CC2)c(OC)c1	/	/	/	-9	/
CCOC(=O)/C(C#N)=C/c1ccc(OCC(=O)Nc2cc(C)ccc2C)c(OC)c1	23%	-4%	-1%	20	-82%*
O=C(Cn1cc(C(=O)C2CC2)c2ccccc21)Nc1ccc(Br)cc1	20µM*	/	/	7	/
C[C@@H]1CCCCO[C@@H](CN(C)C(=O)Nc2ccccc2)[C@@H](C)CN([C@H](C)CO)C(=O)c2cc(N(C)C)ccc2O1	/	/	14µM*	5	i
CN(C)[C@@H](CCOc1cccc2ccccc12)c1ccccc1	/	/	/	-31	/
COc1ccc(-c2nc3n(n2)C(c2ccc(OC)c(OC)c2)C(C(=O)Nc2cccnc2)=C(C)N3)cc1 (stereo unspecified)	0%	/	/	-5	/
CCc1ccc2n(-c3ccc(OC)cc3)c([S-])c(C(=O)Nc3cc(C)cc(C)c3)[n+]2c1	5µM*	29%	10%[15.4 µM]	-7	i
CCCCc1nc2cc(C(=O)NCc3cn(C)nc3C)ccc2o1	3%	35µM*	7%	8	i
